In PubChem BioAssay (NCATS):
Results filed as inconclusive are left out. Unless noted, calls come from the whole dose curve; as a rule, active = well fitted curve in either direction with a large enough effect (not every such curve was filed as active); inconclusive = small, poorly fitted or top-dose-only effect, or another doubt; inactive = flat fitted curve, though single readings scatter.

Key:
[1] = AP1 Signaling Pathway (AID 357); settings: ME-180 AP-1-bla reporter, EGF-induced, beta-lactamase ratio, 5 h; at 17.2 µM (top of the series) unless noted; note: % is set by controls: 0 for no effect and ±100 for the full control effect
How it was run: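 ME-180 cells with beta-lactamase reporter under AP-1 response element, stimulated with EC50 EGF; compounds tested in titration series, 5 h at 37 °C. CCF4 substrate added 2.5 h at room temperature; 460/530 nm emission ratio gave %activity and AC50.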

[2] = NFAT Signaling Pathway (AID 444); settings: Jurkat NFAT-bla M1, carbachol, beta-lactamase ratio, 5 h; at 17.2 µM (top of the series) unless noted;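 note: carbachol stimulus at about its EC50 of 1 µM final; % is set by controls: 0 for no effect and ±100 for the full control effect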
How it was run: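 Read-out: CCF4 FRET ratio (460 nm/530 nm) after 1 h RT dye loading, used for %activity and AC50 from titration series. Cells: Jurkat NFAT-β-lactamase/M1 line, treated with compound plus 1 uM carbachol for 5 h, 37 °C.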

[3] = Stat Signaling Pathway (AID 446); settings: ME-180 SIE beta-lactamase reporter, IL-6 stimulated, 5 h; at 17.2 µM (top of the series) unless noted;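 note: ME-180 cervical cancer cells given 40 pM IL-6 alongside compound; SIE-controlled beta-lactamase reporter measured as 460/530 nm FRET emission ratio; % is set by controls: 0 for no effect and ±100 for the full control effect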
How it was run: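 Screening format detects activators and inhibitors alike: ME-180 SIE-bla cells stimulated at 40 pM IL-6 for 5 hrs with compound, then dual-emission beta-lactamase read at 405 nm excitation.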

[4] = target: Glucocorticoid receptor (Homo sapiens) (UniProt P04150); assay: GR-GFP Redistribution (AID 450;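 active = compounds whose dose series gives a full or clear partial fitted curve of increased nuclear translocation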; note: potency is the fitted concentration of half-maximal effect)
Glucocorticoid receptor (Homo sapiens), sequence (P04150 whole entry, looked up): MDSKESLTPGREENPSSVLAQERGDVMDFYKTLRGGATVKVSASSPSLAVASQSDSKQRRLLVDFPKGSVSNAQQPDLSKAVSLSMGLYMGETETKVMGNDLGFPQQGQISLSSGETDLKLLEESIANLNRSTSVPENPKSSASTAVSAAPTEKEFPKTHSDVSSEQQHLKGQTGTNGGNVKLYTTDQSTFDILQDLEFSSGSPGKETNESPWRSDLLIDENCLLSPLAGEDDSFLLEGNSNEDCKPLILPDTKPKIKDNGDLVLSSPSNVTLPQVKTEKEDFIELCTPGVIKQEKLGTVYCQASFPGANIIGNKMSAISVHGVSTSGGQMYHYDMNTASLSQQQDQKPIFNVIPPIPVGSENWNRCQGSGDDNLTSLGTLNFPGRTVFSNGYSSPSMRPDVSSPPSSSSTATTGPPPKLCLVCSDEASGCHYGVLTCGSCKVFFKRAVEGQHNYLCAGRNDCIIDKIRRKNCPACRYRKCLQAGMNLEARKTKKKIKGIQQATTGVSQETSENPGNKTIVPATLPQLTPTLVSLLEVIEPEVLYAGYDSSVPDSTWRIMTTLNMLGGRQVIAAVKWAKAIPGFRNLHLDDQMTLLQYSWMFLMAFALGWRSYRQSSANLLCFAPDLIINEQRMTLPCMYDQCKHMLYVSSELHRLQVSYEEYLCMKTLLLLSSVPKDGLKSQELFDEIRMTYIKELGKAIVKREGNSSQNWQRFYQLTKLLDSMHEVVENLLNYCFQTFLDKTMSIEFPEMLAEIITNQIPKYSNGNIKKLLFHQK

c1ccc(-n2c(Cc3cccnc3)nc3cnccc32)cc1
inactive: activity change, negative = inhibition [1] -10.4% | activity change, negative = inhibition [2] 15.3% | activity, negative = inhibition [3] 6.69% | Potency [4] > 20.6 µM

Cn1ncc(N=Cc2ccccc2O)c1C(=O)N1CCOCC1
inactive: activity change, negative = inhibition [1] 2.72% | activity change, negative = inhibition [2] -6.4% | activity, negative = inhibition [3] -4.13% | Potency [4] > 20.6 µM

c1csc(Cc2nn3c(-c4ccncc4)nnc3s2)c1
inactive: activity change, negative = inhibition [1] -25% | activity change, negative = inhibition [2] 5.73% | activity, negative = inhibition [3] -2.56% | Potency [4] > 20.6 µM

CSc1sc(C(=O)O)c2c1C(=O)CCC2
inactive: activity change, negative = inhibition [1] 12.2% | activity change, negative = inhibition [2] -0.427% | activity, negative = inhibition [3] 3.35% | Potency [4] > 20.6 µM

Cn1c(-n2c(-c3ccco3)nc3ccccc3c2=O)nc2ccccc21
inactive: activity change, negative = inhibition [1] -5.43% | activity change, negative = inhibition [2] -6.94% | activity, negative = inhibition [3] 9.91% | Potency [4] > 20.6 µM

CN(C)c1oc(-c2cccs2)nc1C#N
inactive: activity change, negative = inhibition [1] -7.44% | activity change, negative = inhibition [2] 8.47% | activity, negative = inhibition [3] 10.4% | Potency [4] > 20.6 µM

Cc1ccc(C(=O)NCCCNCCCNC(=O)c2ccc(C)nc2)cn1
inactive: activity change, negative = inhibition [1] 8.18% | activity change, negative = inhibition [2] -5.81% | activity, negative = inhibition [3] 5.34% | Potency [4] > 20.6 µM

Cc1nc2sc(C#N)c(N)c2c2c1CCCC2
inactive: activity change, negative = inhibition [1] -15.7% | activity change, negative = inhibition [2] -7.96% | activity, negative = inhibition [3] -6.2% | Potency [4] > 20.6 µM

CCOc1ccc(Cc2nc(N)nc(N)n2)cc1
inactive: activity change, negative = inhibition [1] -3.76% | activity change, negative = inhibition [2] 6.51% | activity, negative = inhibition [3] 8.67% | Potency [4] > 20.6 µM

CC(=O)/C=C(\C)NCCNc1c(F)c(F)c(CO)c(F)c1F
inactive: activity change, negative = inhibition [1] -4.08% | activity change, negative = inhibition [2] 1.05% | activity, negative = inhibition [3] -2.87% | Potency [4] > 20.6 µM

O=C(NCc1ccccc1)C1C(=O)N(Cc2ccccc2)C(=O)C1C1(O)CCCC1 (stereo not given)
inactive: activity change, negative = inhibition [1] -16.6% | activity change, negative = inhibition [2] 23.6% | activity, negative = inhibition [3] -6.02% | Potency [4] > 20.6 µM

COc1ccccc1C1/C(=C(/O)c2cnn(-c3ccccc3)c2C)C(=O)C(=O)N1CCN(C)C (stereo not given)
inactive: activity change, negative = inhibition [1] -7.05% | activity change, negative = inhibition [2] 1.4% | activity, negative = inhibition [3] 2.75% | Potency [4] > 20.6 µM

CCN(CC)CCN1C(=O)C(=O)/C(=C(/O)c2c(C)[nH]c(C(=O)OC)c2C)C1c1ccc(OC)cc1 (stereo not given)
inactive: activity change, negative = inhibition [1] 9.19% | activity change, negative = inhibition [2] 8.2% | activity, negative = inhibition [3] 9.4% | Potency [4] > 20.6 µM

CCc1cc(=O)oc2cc(C)c(CN3CCCCC3)c(O)c12
inactive: activity change, negative = inhibition [1] 7.78% | activity change, negative = inhibition [2] -13.9% | activity, negative = inhibition [3] -6.86% | Potency [4] > 20.6 µM

CCOc1ccc(Br)cc1CC(=O)O
inactive: activity change, negative = inhibition [1] 8.45% | activity change, negative = inhibition [2] -5.28% | activity, negative = inhibition [3] 12.6% | Potency [4] > 20.6 µM

O=C(O)CC1SC(=Nc2cccc(C(F)(F)F)c2)NC1=O (stereo not given)
inactive: activity change, negative = inhibition [1] 7.22% | activity change, negative = inhibition [2] 9.67% | activity, negative = inhibition [3] -0.717% | Potency [4] > 20.6 µM

Cc1cc(NC(CC(C)C)C(=O)O)nc(Cc2ccccc2)n1 (stereo not given)
inactive: activity change, negative = inhibition [1] 0.713% | activity change, negative = inhibition [2] 7.49% | activity, negative = inhibition [3] 5.49% | Potency [4] > 20.6 µM

COc1cc(-c2nn3c(C4CCCCC4)nnc3s2)cc(OC)c1OC
inactive: activity change, negative = inhibition [1] -16.1% | activity change, negative = inhibition [2] 10.4% | activity, negative = inhibition [3] 0.0449% | Potency [4] > 20.6 µM

COC(=O)c1n[nH]c2ccccc12
inactive: activity change, negative = inhibition [1] 9.29% | activity change, negative = inhibition [2] 15.6% | activity, negative = inhibition [3] -6.08% | Potency [4] > 20.6 µM

Cc1ccc(N(CC(O)CN(C)C)S(=O)(=O)c2ccccc2)cc1 (stereo not given)
inactive: activity change, negative = inhibition [1] -7.29% | activity change, negative = inhibition [2] -10.3% | activity, negative = inhibition [3] 1.04% | Potency [4] > 20.6 µM

CCN(CC)CCCN1C(=O)C(=O)/C(=C(/O)c2ccccc2)C1c1ccccn1 (stereo not given)
inactive: activity change, negative = inhibition [1] -0.714% | activity change, negative = inhibition [2] 5.2% | activity, negative = inhibition [3] 3.59% | Potency [4] > 20.6 µM

COC(=O)c1cc(Br)c(=O)n(Cc2cccnc2)c1
inactive: activity change, negative = inhibition [1] 2.36% | activity change, negative = inhibition [2] 10.7% | activity, negative = inhibition [3] 9.48% | Potency [4] > 20.6 µM

Cc1cc(OCC(=O)Nc2ccc3oc(-c4ccncc4)nc3c2)ccc1Cl
inactive: activity change, negative = inhibition [1] -4.67% | activity change, negative = inhibition [2] 16.6% | activity, negative = inhibition [3] 3.21% | Potency [4] > 20.6 µM

Cc1ccc(S(=O)(=O)/C(C#N)=C/c2c(N3CCN(C)CC3)nc3ccccn3c2=O)cc1
inactive: activity change, negative = inhibition [1] -12.9% | activity change, negative = inhibition [2] -5.08% | activity, negative = inhibition [3] 1.8% | Potency [4] > 20.6 µM

O=C1CCCN1c1ccc(S(=O)(=O)NCc2ccco2)cc1
inactive: activity change, negative = inhibition [1] 1.18% | activity change, negative = inhibition [2] -10.1% | activity, negative = inhibition [3] 2.23% | Potency [4] > 20.6 µM
